Measurements: PubChem BioAssay (Tox21)
Inconclusive results are not listed. Activity calls are given as the source filed them. Unless noted, calls follow the shape of the dose curve; as a rule, active = well fitted curve in the direction sought with a large enough effect in the repeat runs; inconclusive = weak or mixed curves; inactive = no such curve, though single readings can be large; an effect the other way counts as inactive or inconclusive.

Columns and labels:
[1] = qHTS RealTime-Glo MT Cell Viability Assay in HEK293 cells - 0 hour (AID 1224880); also: top concentration of the series differs between compounds; nearly all actives have a fitted effect of over 45% in size
Method in brief: (§1)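 Luminescence readout at each listed time point; HEK293, 600 cells/well, RealTime-Glo MT reagent added with cells; compounds pinned (23 nL in DMSO) after 5 h at 37 C; continuous culture at 37 C.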

[2] = A CellTox Green Cytotoxicity Assay to monitor cytotoxicity in HEK293 cells - 32 hour (AID 1224881); also: nearly all actives have a fitted effect of over 40% in size
Method in brief: (§2)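 Read-out: fluorescence of a cell-impermeant cyanine dye staining DNA of dead cells, proportional to cytotoxicity. HEK293, 600 cells/well with reagent, compound (23 nL DMSO) added after 5 h; reads at 0, 8, 16, 24, 32, 40 h.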

[3] = A CellTox Green Cytotoxicity Assay to monitor cytotoxicity in HepG2 cells - 0 hour (AID 1224882); also: nearly all actives have a fitted effect of over 35% in size
Method in brief: (§3)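 HepG2, 600 cells/well premixed w/ CellTox Green; 5 h settle, 37 C/5% CO2; pintool cpd add (DMSO); 37 C, 40 h; fluorescence read at 0, 8, 16, 24, 32, 40 h.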

[4] = A CellTox Green Cytotoxicity Assay to monitor cytotoxicity in HepG2 cells - 32 hour (AID 1224883); also: nearly all actives have a fitted effect of over 50% in size
Method in brief: as §3

[5] = A CellTox Green Cytotoxicity Assay to monitor cytotoxicity in HEK293 cells - 8 hour (AID 1224884); also: nearly all actives have a fitted effect of over 35% in size
Method in brief: as §2

[6] = qHTS RealTime-Glo MT Cell Viability Assay in HEK293 cells - 24 hour (AID 1224886); also: top concentration of the series differs between compounds; nearly all actives have a fitted effect of over 50% in size
Method in brief: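 Assay medium contained NanoLuc luciferase plus cell-permeant prosubstrate, added with HEK293 cells at 600 cells/well. After 5 h at 37 C/5% CO2 compounds were added; plates stayed at 37 C for 40 h with serial luminescence reads.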

[7] = qHTS RealTime-Glo MT Cell Viability Assay in HEK293 cells - 8 hour (AID 1224887); also: top concentration of the series differs between compounds; nearly all actives have a fitted effect of over 50% in size
Method in brief: as §1

[8] = A CellTox Green Cytotoxicity Assay to monitor cytotoxicity in HEK293 cells - 16 hour (AID 1224888); also: nearly all actives have a fitted effect of over 35% in size
Method in brief: as §2

[9] = A CellTox Green Cytotoxicity Assay to monitor cytotoxicity in HepG2 cells - 8 hour (AID 1224890); also: nearly all actives have a fitted effect of over 45% in size
Method in brief: as §3

[10] = qHTS assay to identify small molecule antagonists of the estrogen receptor alpha (ER-alpha) signaling pathway using the BG1 cell line in the presence of 0.1 nM 17-beta-estradiol - cell viability counter screen (AID 1259241); also: nearly all actives have a fitted effect of over 40% in size
Method in brief: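 VM7Luc4E2 cells (endogenous full-length ER-alpha, 4xERE-luciferase), cultured 5 days in charcoal-stripped serum, exposed to compounds with 0.1 nM 17beta-estradiol (final) for 22 hr at 37C. Viability read in same wells as live-cell protease fluorescence after 30 min.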

[11] = qHTS assay to identify small molecule antagonists of the androgen receptor (AR) signaling pathway using the MDA cell line in the presence of 0.5 nM R1881 - cell viability counter screen (AID 1259242); also: nearly all actives have a fitted effect of over 45% in size
Method in brief: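 Live-cell protease fluorescence, CellTiter-Fluor, 30 min at 37C. Cells: MDA-kb2, 3,000/well, preincubated 5 hr. Compounds plus 0.5 nM R1881 final, 16 hr, 37C, 0% CO2.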

[12] = target: Androgen receptor (Homo sapiens) (UniProt P10275); assay: qHTS assay to identify small molecule antagonists of the androgen receptor (AR) signaling pathway using the MDA cell line in the presence of 0.5 nM R1881 (AID 1259243); also: nearly all actives have a fitted effect of over 50% in size
Method in brief: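 MDA-kb2, MMTV-luc (AR/GR elements); 3,000 cells/well; cpd + 0.5 nM R1881 final; 16 hr 37C, 0% CO2; ONE-Glo 30 min RT; luminescence.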

[13] = qHTS assay to identify small molecule HDAC inhibitors (AID 1259364); also: potency is read from the fitted curve at half-maximal effect;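 also: wild-type HCT-116 cells with endogenous class I/II HDAC activity; nearly all actives have a fitted effect of over 45% in size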
Method in brief: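 HCT-116 (wild type), 1,500 cells/well, overnight; compound 2 hr 37C 5% CO2; HDAC-Glo I/II reagent 30 min RT; luminescence readout.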

[14] = qHTS assay to identify small molecule HDAC inhibitors - cell viability counter screen (AID 1259365)
Method in brief: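 Wild-type HCT-116 cells, 1,500/well, cultured overnight, then compound-treated 2 h at 37 C. Viability measured as ATP luminescence with CellTiter-Glo after 30 min at room temperature.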

[15] = qHTS assay to identify small molecule agonists of the sonic hedgehog signaling (Shh) pathway - cell viability counter screen (AID 1259366); also: nearly all actives have a fitted effect of over 50% in size
Method in brief: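 NIH/3T3-derived Gli1-Luc reporter cells, 2,000 per well, received compound after 4 h and were treated about 23 h at 37C. Viability measured in the same wells by CellTiter-Fluor fluorescence after 1 h.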

[16] = qHTS assay to identify small molecule antagonists of the sonic hedgehog signaling (Shh) pathway - cell viability counter screen (AID 1259367); also: nearly all actives have a fitted effect of over 55% in size
Method in brief: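 Viability was read by CellTiter-Fluor fluorescence in the same wells, reagent added 23 hr into compound treatment and incubated 1 hr at 37C. The 3T3 Gli1-Luc reporter cells (2,000/well) received conditioned medium after compound and ran 24 hr.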

[17] = qHTS RealTime-Glo MT Cell Viability Assay in HepG2 cells - 16 hour (AID 1224885); also: nearly all actives have a fitted effect of over 50% in size
Method in brief: (§4)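 qHTS, HepG2, 600 cells/well, RealTime-Glo (NanoLuc + prosubstrate) added with cells; 5 h preincubation; DMSO compound addition; 37 C; luminescence at 0/8/16/24/32/40 h.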

[18] = qHTS RealTime-Glo MT Cell Viability Assay in HepG2 cells - 0 hour (AID 1224889); also: nearly all actives have a fitted effect of over 50% in size
Method in brief: as §4

[19] = target: Estrogen receptor (Homo sapiens) (UniProt P03372); assay: qHTS assay to identify small molecule antagonists of the estrogen receptor alpha (ER-alpha) signaling pathway using the BG1 cell line in the presence of 0.1 nM 17-beta-estradiol (AID 1259244); also: nearly all actives have a fitted effect of over 50% in size
Method in brief: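 Luminescence after ONE-Glo (30 min, room temperature) measured ERE-luciferase activity in VM7Luc4E2 cells treated 22 h with compound and 0.1 nM final 17beta-estradiol as stimulator.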

[20] = qHTS assay to identify small molecule phospholipidosis (PLD) inducers (AID 1259344; active = well fitted curve in the direction sought with a large enough effect; an effect the other way counts as inactive or inconclusive; also: potency is read from the fitted curve at half-maximal effect)
Method in brief: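 Phospholipid accumulation was scored by imaging: fixed, Hoechst-counterstained HepG2 cells stained with LipidTOX Red after 24 h compound exposure at 37 C. Read-outs were pit count and pit intensity per well or per cell, with amiodarone and DMSO controls.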
% is scaled to controls: 0 for no effect and ±100 for the full control effect.

Chain of Androgen receptor (Homo sapiens) (P10275 whole entry, looked up): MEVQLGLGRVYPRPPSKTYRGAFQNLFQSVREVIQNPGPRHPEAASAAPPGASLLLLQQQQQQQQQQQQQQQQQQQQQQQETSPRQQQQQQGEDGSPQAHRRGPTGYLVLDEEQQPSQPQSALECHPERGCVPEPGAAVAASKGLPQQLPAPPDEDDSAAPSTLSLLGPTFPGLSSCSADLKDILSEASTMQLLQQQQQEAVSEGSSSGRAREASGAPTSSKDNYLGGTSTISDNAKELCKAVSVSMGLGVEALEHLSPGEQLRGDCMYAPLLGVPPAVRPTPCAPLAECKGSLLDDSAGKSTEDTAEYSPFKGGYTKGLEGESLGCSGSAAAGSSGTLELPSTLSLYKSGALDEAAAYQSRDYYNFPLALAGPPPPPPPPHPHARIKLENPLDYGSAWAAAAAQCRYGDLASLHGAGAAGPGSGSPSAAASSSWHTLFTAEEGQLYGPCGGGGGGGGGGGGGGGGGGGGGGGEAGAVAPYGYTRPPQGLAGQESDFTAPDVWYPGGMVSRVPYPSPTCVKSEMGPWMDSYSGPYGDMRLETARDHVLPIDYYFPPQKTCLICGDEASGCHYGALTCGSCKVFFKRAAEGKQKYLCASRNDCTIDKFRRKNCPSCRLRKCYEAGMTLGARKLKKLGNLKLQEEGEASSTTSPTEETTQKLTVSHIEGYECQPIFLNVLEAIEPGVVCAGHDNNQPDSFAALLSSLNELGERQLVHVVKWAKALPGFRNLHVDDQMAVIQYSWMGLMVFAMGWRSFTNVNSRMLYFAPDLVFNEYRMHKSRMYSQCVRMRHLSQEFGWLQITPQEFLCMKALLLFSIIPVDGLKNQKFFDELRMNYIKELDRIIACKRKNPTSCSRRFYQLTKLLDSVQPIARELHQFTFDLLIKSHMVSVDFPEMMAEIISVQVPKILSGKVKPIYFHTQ
Chain of Estrogen receptor (Homo sapiens) (P03372 whole entry, looked up): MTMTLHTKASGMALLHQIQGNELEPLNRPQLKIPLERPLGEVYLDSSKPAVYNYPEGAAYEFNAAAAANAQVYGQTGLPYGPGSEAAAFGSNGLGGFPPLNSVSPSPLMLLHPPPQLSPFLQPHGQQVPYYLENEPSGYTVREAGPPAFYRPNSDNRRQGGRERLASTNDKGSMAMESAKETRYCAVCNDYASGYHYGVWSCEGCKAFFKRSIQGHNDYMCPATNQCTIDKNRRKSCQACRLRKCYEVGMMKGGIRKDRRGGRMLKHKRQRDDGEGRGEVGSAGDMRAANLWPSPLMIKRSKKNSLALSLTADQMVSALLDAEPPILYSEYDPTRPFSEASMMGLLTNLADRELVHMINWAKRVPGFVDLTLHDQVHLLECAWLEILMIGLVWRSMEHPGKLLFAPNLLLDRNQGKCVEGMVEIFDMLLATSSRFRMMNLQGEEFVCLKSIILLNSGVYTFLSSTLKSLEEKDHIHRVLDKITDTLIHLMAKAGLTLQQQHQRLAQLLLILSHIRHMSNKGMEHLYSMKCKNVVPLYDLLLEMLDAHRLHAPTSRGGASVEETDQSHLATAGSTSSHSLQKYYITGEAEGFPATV

NC(=O)c1ccccc1
inactive: Potency [1] | Potency [2] | Potency [3] | Potency [4] | Potency [5] | Potency [6] | Potency [7] | Potency [8] | Potency [9] | Potency [10] | Potency [11] | Potency [12] | Potency [13] | outcome [14] | Potency [15] | Potency [16]

CC(C)=CCCC(C)C=O (centres undefined)
inactive: Potency [1] | Potency [2] | Potency [3] | Potency [4] | Potency [5] | outcome [17] | Potency [7] | Potency [8] | Potency [18] | Potency [9] | Potency [10] | Potency [11] | Potency [19] | Potency [13] | Potency [15] | Potency [16]

CCCc1nc(C)c2c(=O)[nH]c(-c3cc(S(=O)(=O)N4CCN(CC)CC4)ccc3OCC)nn12
inactive: Potency [1] | Potency [2] | Potency [3] | Potency [4] | Potency [5] | outcome [17] | Potency [7] | Potency [8] | Potency [18] | Potency [9] | Potency [10] | Potency [11] | Potency [12] | Potency [20] | Potency [13] | outcome [14] | Potency [15] | Potency [16]

C(/C=C/C=C/Nc1ccccc1)=Nc1ccccc1
inactive: Potency [1] | Potency [2] | Potency [3] | Potency [4] | Potency [5] | outcome [17] | Potency [6] | Potency [8] | Potency [9] | Potency [10] | Potency [11] | Potency [19] | Potency [13] | outcome [14]

Cc1ccc2c(Cl)cc(Cl)c(O)c2n1
inactive: Potency [1] | Potency [2] | Potency [3] | Potency [4] | Potency [5] | outcome [17] | Potency [6] | Potency [8] | Potency [9] | Potency [10] | Potency [11] | Potency [12] | Potency [19] | PLD induction [20] 0.648% [at 1.53 µM] | Potency [13] | outcome [14] | Potency [15] | Potency [16]

C[C@]12CCC(=O)C=C1[C@@H]1C[C@@H]1[C@H]1[C@@H]3[C@@H]4C[C@@H]4[C@@]4(CCC(=O)O4)[C@@]3(C)CC[C@@H]12
active: Potency [20] 11.2 µM
inactive: Potency [1] | Potency [2] | Potency [3] | Potency [4] | Potency [5] | outcome [17] | Potency [8] | Potency [18] | Potency [9] | Potency [10] | Potency [11] | Potency [13] | outcome [14] | Potency [16]

Cc1ccccc1CCO
inactive: Potency [1] | Potency [2] | Potency [3] | Potency [4] | Potency [5] | outcome [17] | Potency [7] | Potency [8] | Potency [18] | Potency [9] | Potency [10] | Potency [11] | Potency [13] | outcome [14] | Potency [15] | Potency [16]

O=C(O)CNc1ccccc1
inactive: Potency [1] | Potency [2] | Potency [3] | Potency [4] | Potency [5] | outcome [17] | Potency [8] | Potency [9] | Potency [10] | Potency [11] | Potency [13] | outcome [14] | Potency [16]

C1CCN(CN2CCCCC2)CC1
inactive: Potency [1] | Potency [2] | Potency [3] | Potency [4] | Potency [5] | Potency [6] | Potency [7] | Potency [8] | Potency [18] | Potency [9] | Potency [10] | Potency [11] | Potency [19] | Potency [13] | Potency [15] | Potency [16]

CCCCOc1ccc(N)cc1
inactive: Potency [1] | Potency [2] | Potency [3] | Potency [4] | Potency [5] | Potency [6] | Potency [7] | Potency [8] | Potency [18] | Potency [9] | Potency [10] | Potency [11] | Potency [19] | Potency [13] | outcome [14] | Potency [16]

COc1cccc([C@H](O)C2CCN(CCc3ccc(F)cc3)CC2)c1OC
inactive: Potency [1] | Potency [2] | Potency [3] | Potency [4] | Potency [5] | outcome [17] | Potency [7] | Potency [8] | Potency [18] | Potency [9] | Potency [10] | Potency [11] | Potency [13] | outcome [14] | Potency [15] | Potency [16]

OCCOc1cccc(OCCO)c1
active: Potency [13] 24.3 µM
inactive: Potency [1] | Potency [2] | Potency [3] | Potency [4] | Potency [5] | Potency [6] | Potency [7] | Potency [8] | Potency [18] | Potency [9] | Potency [10] | Potency [11] | outcome [14] | Potency [16]

CC(CCl)OC(C)CCl (centres undefined)
inactive: Potency [1] | Potency [2] | Potency [3] | Potency [4] | Potency [5] | Potency [6] | Potency [7] | Potency [8] | Potency [18] | Potency [9] | Potency [10] | Potency [11] | Potency [19] | Potency [13] | outcome [14] | Potency [15] | Potency [16]

O=C(OCCN1CCOCC1)c1cccnc1Nc1cccc(C(F)(F)F)c1
inactive: Potency [1] | Potency [2] | Potency [3] | Potency [4] | Potency [5] | outcome [17] | Potency [7] | Potency [8] | Potency [18] | Potency [9] | Potency [10] | Potency [11] | Potency [19] | Potency [13] | outcome [14] | Potency [15] | Potency [16]

CS(C)=O
inactive: Potency [1] | Potency [2] | Potency [3] | Potency [4] | Potency [5] | outcome [17] | Potency [7] | Potency [8] | Potency [18] | Potency [9] | Potency [10] | Potency [11] | Potency [13] | outcome [14] | Potency [16]

O=P(c1ccccc1)(c1ccccc1)c1ccccc1
inactive: Potency [1] | Potency [2] | Potency [3] | Potency [4] | Potency [5] | Potency [6] | Potency [7] | Potency [8] | Potency [18] | Potency [9] | Potency [10] | Potency [11] | Potency [19] | Potency [13] | Potency [15] | Potency [16]
